# Bioassay records as filed in PubChem BioAssay.
# PfHsp90 set2 – growth inhibition of yeast expressing Plasmodium Hsp90; S. cerevisiae expressing PfHsp90, BacTiter-Glo ATP, 48 h; yeast lacking PDR1 and PDR3 efflux regulators; inhibition, % at 9.4 µM; 310,000 tested, 0.32% active; AID 504621;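 active = every replicate shows inhibition above about 80%, whatever the replicate mean, limit read from the data; inconclusive = mean inhibition reaches the set limit but some replicate falls short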;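 also: 0% = DMSO neutral controls and 100% = 20 µM radicicol positive controls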
# tim23-1 inh – growth inhibitors of tim23-1 mutant yeast; S. cerevisiae tim23-1 growth, BacTiter-Glo luminescence, 24 h; inhibition, % at 20 µM; 330,000 tested, 1.3% active;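 active = growth inhibition of the mutant yeast at or above 50%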;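 also: temperature-sensitive mutant grown at 25 °C; plate controls were DMSO-treated mutant yeast for no effect and medium wells lacking yeast for full effect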
# TIM10 inh – growth inhibitors of TIM10 yeast strain; S. cerevisiae TIM10 strain growth, BacTiter-Glo luminescence, 24 h; inhibition, % at 10 µM; 330,000 tested, 1.4% active; AID 463195;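 active = inhibition of 40% or more at the single tested concentration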;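 also: wild-type TIM10 isogenic control strain grown at permissive 25 °C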
# SUMO Mot1 rescue – SUMOylation pathway inhibition by Mot1-301 growth rescue; growth rescue, % at 18.8 µM; 320,000 tested, 1% active; S. cerevisiae Mot1-301 growth rescue, ATP luminescence, 38.5C; percent above DMSO median, 100 means doubled; AID 2716;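 active = every valid replicate shows activation above 250% relative to neutral control wells; inactive = the rest, any valid replicate at or below 250%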;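 also: OY570 slx delta 5 strain wells were the positive control but not used for scaling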
# tim10-1 inh – growth inhibitors of tim10-1 mutant yeast; S. cerevisiae tim10-1 ts strain growth, BacTiter-Glo, 24 h; inhibition, % at 20 µM; 330,000 tested, 2.2% active;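 active = inhibition of at least 40%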;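 also: mutant grown at 25 °C; 0% = DMSO wells with yeast and 100% = wells holding no yeast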
# tim10-1 confirm – tim10-1 yeast growth inhibition, confirmed; shares compounds with tim10-1 inh; S. cerevisiae tim10-1 ts strain growth, BacTiter-Glo, 24 h; inhibition, % at 20 µM; 7,400 tested, 56% active;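 active = inhibition of yeast growth at or above a set limit in either of two repeat tests at 20 µM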;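 also: tim10-1 mutant grown at permissive 25 °C to find synthetic lethal compounds; 0% = DMSO yeast wells and 100% = medium wells without yeast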
# tim10 confirm – confirmation of TIM10 yeast growth inhibitors | shares compounds with TIM10 inh | S. cerevisiae tim10 strain growth, BacTiter-Glo luminescence, 24 h | inhibition, % at 10 µM | 4,600 tested, 63% active | AID 463215;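 active = inhibition of yeast growth at or above a set limit in either of two replicates at 10 µM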;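 also: this counterscreen used the strain with wild-type TIM10; 0% = yeast with DMSO and 100% = medium wells lacking yeast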
# Active calls of the source: *; ? = inconclusive; / = not tested or not shown. The list is not random: actives were taken first. Their share in the collection is about 4.4%.
SMILES,PfHsp90 set2,tim23-1 inh,TIM10 inh,SUMO Mot1 rescue,tim10-1 inh,tim10-1 confirm,tim10 confirm
N#Cc1c(-c2ccc(F)cc2)cc(-c2cccnc2)nc1N,4,-17,-21,11,15,/,/
Cc1ccsc1C(=O)NNC(=O)c1cccc(S(=O)(=O)N2CCCC2)c1,-9,8,10,0,7,/,/
O=S(=O)(Nc1ccc(N=Nc2ccccc2)cc1)c1ccccc1,-35,41,42*,13,55*,51*,-3
CC1CN(S(=O)(=O)c2ccc(C(=O)N(CCCN(C)C)c3nc4cc5c(cc4s3)OCCO5)cc2)CC(C)O1 (centres undefined),-14,35,44*,0,54*,52*,45*
CCOc1ccc(CCNC(=O)COC(=O)/C=C/c2ccccc2OC)cc1OCC,/,12,-1,26,11,/,/
CCC(Oc1ccccc1OC)C(=O)Nc1ccc2c(c1)OCO2 (centres undefined),14,13,-4,-5,12,/,/
CCc1nn2c(=O)c(S(=O)(=O)Nc3ccc(C(C)C)cc3)c(C)nc2s1,1,15,10,-6,21,/,/
CCCSc1oc(-c2ccco2)nc1S(=O)(=O)c1ccc(C)cc1,7,27,-29,11,22,/,/
O=C(CCNS(=O)(=O)c1ccccc1C(F)(F)F)N1CCN(S(=O)(=O)c2cccc(F)c2)CC1,-21,-30,-30,64,-26,/,/
O=C(CN1C(=O)c2cccnc2Oc2ccc(Cl)cc21)N1CCOCC1,3,16,12,64,10,/,/
CCc1cc2c(COC(=O)c3cccc(NS(C)(=O)=O)c3)cc(=O)oc2cc1O,-9,-8,2,-1,-25,/,/
CC(=O)Nc1ccc(NC(=O)CC(C)n2ccnc2)cc1 (centres undefined),-11,1,-15,87,13,/,/
CN(C)S(=O)(=O)c1ccc(C(=O)Nc2ccc(S(=O)(=O)NC3=NCCCCC3)cc2)cc1,19,10,5,-4,9,/,/
CN1C(=O)C(O)(CC(=O)c2cccc(-n3cccc3)c2)c2ccccc21 (centres undefined),14,30,46*,10,51*,38*,29
Cc1ccc(NC(NC(=O)c2cccs2)C(Cl)(Cl)Cl)cc1C (centres undefined),-24,30,58*,26,54*,44*,-16
O=C(CSc1nc2ccc(Nc3nc(N4CCCC4)nc(N4CCCC4)n3)cc2s1)NCc1ccco1,-5,25,5,0,16,/,/
Cc1cc(C)n2ncc(/C(N)=N/OC(=O)Nc3ccc(Cl)cc3)c2n1,6,0,7,488,8,/,/
C=CCNc1nc(-c2ccccn2)nnc1-c1ccccc1,49,4,46*,-11,49*,41*,25
C=CCn1c(C)csc1=Nc1ccc(C(C)=O)cc1,-3,21,-1,-6,18,/,/
Cc1ccccc1NC(NC(=O)c1cccs1)C(Cl)(Cl)Cl (centres undefined),20,31,47*,-3,43*,49*,51*
NC(=O)c1cc([N+](=O)[O-])ccc1NCc1ccc(N)cc1,11,30,54*,22,57*,48*,65*
CCNC1=C(Cl)C(=O)c2ccccc2C1=O,-4,45,19,3,2,/,/
COc1ccc(-n2sc3ccc(F)cc3c2=O)cc1,-46,28,29,249,27,/,/
CN(C)S(=O)(=O)c1cccc(C(=O)Nc2cc(Cl)cc(Cl)c2)c1,2,34,42*,195,51*,28,-27
O=S(=O)(c1ccccc1)c1ccc(NCc2ccco2)cc1,-53,46,42*,-13,43*,38*,39*
SMILES,PfHsp90 set2,tim23-1 inh,TIM10 inh,SUMO Mot1 rescue,tim10-1 inh,tim10-1 confirm,tim10 confirm
COc1cc(C=O)ccc1OCc1ccncc1,-10,0,13,1,15,/,/
C=CCc1cccc(/C=N/NC(=O)c2ccccc2OC)c1O,-13,40,57*,-7,49*,31*,38*
COc1ccc(-c2nc(C3CCCCC3)c3cc(OC)ccc3n2)cc1,3,5,-6,-2,8,/,/
NC(=O)C1CCCN(S(=O)(=O)c2ccc3ccccc3c2)C1 (centres undefined),5,-4,-9,1,-16,/,/
COc1ccccc1NC(=O)COC(=O)c1ccc([N+](=O)[O-])s1,/,10,82*,-1,70*,68*,89*
Cc1cc(Br)ccc1NC(=O)CN1C(=O)C2C3CC(c4ccccc4)C(C3)C2C1=O (centres undefined),-4,32,56*,439,41*,34*,32*
CCCCn1c(N)c(N(CC)C(=O)c2ccccc2F)c(=O)[nH]c1=O,-21,1,-20,-3,4,/,/
CC(=O)Nc1sc(C)c(C)c1C(=O)OCC(=O)Nc1cccc(C)c1,/,-18,-3,11,-31,/,/
FC(F)(F)c1cccc(NC(=S)NCC2COc3ccccc3O2)c1 (centres undefined),5,49,48*,18,66*,56*,57*
COc1ccc(NC(=O)CN(C)C(=O)c2cn(-c3ccccc3)nc2-c2ccc(OC)cc2)cc1,4,27,18,2,33,/,/
CCOc1cc2c3c(c1)C1(Nc4ccccc4S1)C(=O)N3C(C)(C)CC2C (centres undefined),5,46,47*,41,49*,48*,32*
CCc1ccc(C(C)NC(=O)c2cccs2)cc1 (centres undefined),-3,-9,2,142,4,/,/
Cc1ccccc1CS(=O)(=O)c1nnc([C@H](CC(C)C)NC(=O)OC(C)(C)C)o1,?,39,57*,376,65*,48*,49*
O=C(CCn1nc(-c2ccc(Cl)cc2)ccc1=O)N1CCN(c2ccc(F)cc2)CC1,6,12,10,11,24,/,/
Cc1cc([N+](=O)[O-])ccc1-c1ccc(C2Nc3ccccc3C(=O)N2O)o1 (centres undefined),?,42,41*,12,53*,36*,20
CCc1c(C)nc2cc(-c3ccc(OC)c(OC)c3)nn2c1N1CCCC1,-14,49,42*,14,41*,-1,21
O=C(c1ccc2[nH]c3c(c2c1)CCCC3)N1CCN(c2ccc(F)cc2)CC1,-45,46,42*,-9,41*,15,-6
CCOc1ccc2nc3ccc4[nH]onc4c3c2c1,13,40,48*,21,42*,53*,53*
C=C1C(=O)C=C2CN(C(=O)c3ccccc3)[C@@](Cc3ccc(F)cc3)(C(=O)OC)[C@@H]12,3,49,48*,1,61*,52*,51*
